Source: PubChem BioAssay (National Center for Advancing Translational Sciences (NCATS))
HCMV antiviral: human cytomegalovirus inhibition; HFF cells, HCMV-luciferase reporter, 72 h; active compounds read low; activity change, negative = inhibition, % at 57.5 µM; 410,000 compounds, 4.5% hits; AID 1259415; in the data active = activity change below about -60%; inconclusive = no clear call, values can overlap the other calls; inactive = above about -39%
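Screen run at 2 compound doses on HFFs infected with reporter HCMV, MOI 1 PFU/cell. Luciferase activity from cell lysates at 72 h post infection gave inhibition relative to buffer-only and Salinomycin wells.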
HCV inhibitor: HCV inhibition | Huh7.5.1 HCVcc-Cre infection, luciferase reporter, 44 h | Potency, µM (highest dose often 41.8 µM), for the others: at the top dose activity change, negative = inhibition, usual class: inhibitors | AID 651820 | 340,000 compounds, 3.4% hits; note: potency is the fitted concentration of half-maximal effect
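Cells (1,000/well) were plated 4 h before compound, then infected with HCVcc-Cre virus (~0.5 moi). After 44 h further culture, infection was read as luciferase luminescence following a 15 min substrate incubation at room temperature.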
LASV entry inh: Lassa virus entry inhibition. Potency, µM (titrated, usually from 37.9 µM), for the others: at the top dose activity change, negative = inhibition, usual class: inhibitors. 300,000 compounds, 1.2% hits. Lassa virus pseudotype entry inhibition, cell reporter; calls by dose curve; tested in HEK293 cells; note: potency is the fitted concentration of half-maximal effect; nearly all actives have a fitted effect of over 50% in size
FMDV antiviral: blocks foot and mouth disease virus; FMDV antiviral cell-based qHTS; Potency, µM (series often up to 57.9 µM), for inactives: top-dose activity change, negative = inhibition, actives largely listed as inhibitors; 410,000 compounds, 1.2% hits; calls by dose curve; tested in HEK293T cells; note: read-out not given here; potency is the fitted concentration of half-maximal effect; nearly all actives have a fitted effect of over 45% in size
Giardia FBPA inh: inhibitors of Giardia lamblia fructose-1,6-bisphosphate aldolase; A8B2U2; purified Giardia FBPA; Potency, µM (series often up to 59.6 µM), for the others: at the highest dose activity, negative = inhibition, most hits filed as inhibitors; 290,000 compounds, 0.71% hits; AID 2451; note: potency is the fitted concentration of half-maximal effect; nearly all actives have a fitted effect of over 55% in size
Target sequence (A8B2U2 whole entry, looked up): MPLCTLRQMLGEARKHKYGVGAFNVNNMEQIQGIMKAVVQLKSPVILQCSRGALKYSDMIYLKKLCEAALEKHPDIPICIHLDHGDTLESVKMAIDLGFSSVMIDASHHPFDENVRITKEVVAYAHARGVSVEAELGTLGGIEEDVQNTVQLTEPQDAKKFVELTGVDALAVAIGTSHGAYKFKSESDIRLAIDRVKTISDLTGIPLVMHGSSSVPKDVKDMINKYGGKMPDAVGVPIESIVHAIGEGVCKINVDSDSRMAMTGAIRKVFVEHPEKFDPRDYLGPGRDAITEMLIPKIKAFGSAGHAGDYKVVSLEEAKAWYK
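40 nM FBPA preincubated 10 min at RT with compound (up to 57.5 uM final), then substrate plus GAPDH/TPI/NAD/arsenate coupling and diaphorase/resazurin added. Fluorescence read after 20 min at RT, 525/598 nm.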
Marburg entry inh: Marburg virus entry inhibition. 300,000 compounds, 1.8% hits. AID 540276. Marburg virus pseudotyped entry inhibition, cell reporter. Potency, µM (highest dose often 37.8 µM), for inactives: at the highest dose activity change, negative = inhibition, most hits filed as inhibitors; calls by dose curve; tested in HEK293 cells; note: potency is the fitted concentration of half-maximal effect
* marks the source's active call; other numbers are inactive results; ? = inconclusive; . = no result shown; [ ] = dose if it differs, or a comment. This is a sample that favours compounds with a hit; in the whole collection about 8.3% have one here. Unless noted, calls come from the whole dose curve; as a rule, active = well fitted curve in the direction sought with a large enough effect; inconclusive = small, poorly fitted or top-dose-only effect, or another doubt; inactive = no such curve, though single readings can be large; an effect the other way counts as inactive or inconclusive. % is set by controls: 0 for no effect and ±100 for the full control effect.

SMILES | HCMV antiviral | HCV inhibitor | LASV entry inh | FMDV antiviral | Giardia FBPA inh | Marburg entry inh
CCCc1ccc(C(=O)NC(=O)c2ccccc2O)cc1 | -89* | ? | 10µM* | ? | 19% | 8.9µM*
Cc1ccc(-c2cc(C(=O)NC3CCCC3)no2)cc1 | 55 | 12% | -12%[46.1 µM] | 17% | -8% | 10µM*
COc1ccc(-c2noc(C3CCCN(C(=O)c4ccccc4)C3)n2)cc1 (stereo not drawn) | -7 | ? | . | 7% | 4% | .
CC(=O)Nc1ccc(Nc2cc3c(cn2)nc(-c2cccc(F)c2)n3C)cc1 | 21 | . | . | . | . | .
CCOc1ccc2[nH]c(=O)c(CN(CCO)C3(c4nnnn4C4CCCCC4)CCCCC3)cc2c1 | -61* | 11% | 5% | ? | -18% | ?
CC(=O)c1c(C)[nH]c(C(=O)C(C)Sc2nnc(NC3CC3)s2)c1C (stereo not drawn) | 6 | 10µM* | ? | ? | . | ?
CC(=O)Nc1nc2ccccc2n1CCOc1ccccc1 | 13 | -4% | ? | -18% | 4% | ?
O=c1ccn([C@@H]2O[C@H](COP(=O)(O)O)[C@@H](O)[C@H]2O)c(=O)[nH]1 | . | . | . | -17% | . | .
N#Cc1ccc(NC(=O)COC(=O)C2Cc3ccccc3CN2C(=O)c2ccccc2)cc1 (stereo not drawn) | -5 | 10µM* | 9% | 11% | -6% | ?
COC(=O)CC1OC1[C@H](C)[C@@H](OC)C(C)C (stereo partly drawn) | . | . | ? | . | . | -15%[14.2 µM]
O=C(CSc1ncnc2nc[nH]c12)c1ccccc1 | 75 | 26% | ? | 35% | -3% | -24%
CC(=O)Cc1cc(O)c2ccccc2c1OC(=O)c1ccccc1 | -73* | -7% | -26%[46.1 µM] | -16% | ? | -19%[46.1 µM]
CC(C)[C@@H](CC(=O)N[C@@H]1CCCC[C@H]1C(=O)N[C@H](CC(=O)N[C@@H](CCC(=O)O)CC(=O)O)Cc1c[nH]c2ccccc12)NC(=O)C[C@H](CO)NC(=O)[C@@H]1CCCC[C@H]1N | . | . | . | . | -20% | .
CC(C)CC1Nc2ncnc(N3CCN(c4ccccn4)CC3)c2N(Cc2ccc(Br)cc2)C1=O (stereo not drawn) | 1 | 25µM* | . | -15% | . | .
CCOc1ccc(N(CC(=O)Nc2cccc(OC)c2)S(=O)(=O)c2c(C)noc2C)cc1 | -62* | ? | . | ? | -12% | 3%
C1CCC(N=C(NC23CC4CC(CC(C4)C2)C3)N2CCOCC2)CC1 | . | . | -33% | -23% | 0% | 10µM*
COc1cc(Cl)c(C)cc1NC(=O)CCc1c(C)nc2c3cccnc3nn2c1C | 4 | . | -5%[46.1 µM] | 0% | . | -3%[46.1 µM]
CC[C@H](C)[C@@H](C(=O)NCCCCCCCCCCC(=O)N1CCN(C(=O)OC(C)(C)C)CC1)n1cc(CCCCCNC(=O)OC(C)(C)C)nn1 | -69* | ? | . | ? | . | .
O=S1(=O)N=C(Nc2nc3c(s2)CCCC3)c2ccccc21 | 55 | -7% | 7.1µM* | -42% | -1% | ?
COc1cc(/C=N/NS(=O)(=O)c2ccc3ccccc3c2)ccc1OCc1ccc(C(=O)O)cc1 | 35 | -1% | ? | -36% | 26% | 0.89µM*
O=C(CNC(=O)c1ccccc1F)N/N=C/c1cc(Br)ccc1OC(=O)/C=C/c1ccco1 | -83* | 6.3µM* | ? | -17% | -17% | ?
CCOc1ccc(-c2cnc(NCc3cccc4ccccc34)n2CCOC)cc1 | 25 | 10µM* | ? | -29% | ? | ?
Oc1ccc([C@@H]2CNCCc3c2cc(O)c(O)c3Cl)cc1 | . | . | . | -19% | ? | ?
COCCNC(=S)Nc1cc(OC)c(NC(=O)c2ccco2)cc1OC | -34 | 13µM* | 6% | -15% | 3% | 0%
Cc1ccc(N2C(=O)c3n[nH]c(C)c3C2c2cccnc2)cc1 (stereo not drawn) | -4 | 11% | 5% | 10% | 2% | 29%
SMILES | HCMV antiviral | HCV inhibitor | LASV entry inh | FMDV antiviral | Giardia FBPA inh | Marburg entry inh
CC(C1CCCC(=O)C1)[N+](=O)[O-] (stereo not drawn) | . | . | . | . | 3% | .
COC(=O)C[C@H]1c2ccccc2[C@@H]2C(=C[C@@H](C)[C@H]3C(=O)N(O)C(=O)[C@H]32)N1C(=O)OC | . | . | . | . | . | 8%[14.2 µM]
CN(C)CC(C)(C)CNC(=O)c1cnn(-c2ncc3c(n2)-c2ccccc2CC3)c1-c1ccco1 | . | . | . | -15% | . | .
O=C(c1cc(-c2ccccc2Cl)on1)N1CCN(C(=O)c2ccco2)CC1 | 44 | 16% | 8% | 4% | . | 1%
O=C(CSc1nc(-c2cccs2)cc(C(F)(F)F)n1)Nc1ccccc1Cl | -17 | . | 2%[46.1 µM] | -26% | . | ?
CN(C)c1ccc(CN2CCc3nc(N4CCN(c5ccccn5)CC4)ncc3C2)cc1 | -29 | . | ? | 7.9µM* | . | .
CC1CCCN(CCOc2ccc3ccccc3c2Br)C1 (stereo not drawn) | -83* | 11µM* | ? | 7% | ? | ?
C=CCNCCCCOc1cccc(Br)c1 | 31 | -20% | -2% | -11% | ? | 13µM*
Cc1ccc(-c2c(C)sc(NC(=O)C3C4CCC(O4)C3C(=O)O)c2C(=O)OC(C)C)cc1 (stereo not drawn) | -7 | 2% | -1% | ? | 29% | 15%
COc1cc(OC)cc(C(=O)Nc2nc3ccc(S(C)(=O)=O)cc3s2)c1 | 37 | -21% | -15%[46.1 µM] | 1% | 0% | ?
COc1ccccc1NC(=O)Nc1ccc(-n2ccc(C(F)(F)F)n2)cc1 | -8 | 5.6µM* | ? | -1% | -7% | ?
Cc1c(C(=O)Nc2ccncc2)sc2nc(-c3ccccc3)cn12 | -36 | 3.5µM* | . | 20µM* | -13% | .
CC(C)(C)c1ccc(/C=C(\c2nc3ccccc3[nH]2)S(=O)(=O)c2ccccc2)cc1 | . | 11µM* | . | 20µM* | . | .
O=C(c1cn(-c2ccccc2)nc1-c1ccccc1)n1nnc2ccccc21 | -23 | 5% | 4% | ? | 5% | 3%
C[C@H]1Cc2c(COc3ccccc3)nc3c(c2CO1)CN(C(=O)C1CCCCC1)CC3 | . | . | . | . | 6%[12.9 µM] | -12%[14.2 µM]
COC(=O)C1=C(O)/C(=C\c2cc(C)n(-c3ccccc3C)c2C)N=C1C | 20 | ? | 21% | . | 7.1µM* | ?
COc1ccc(N2CCN(C(c3ccccc3OC)c3nnnn3C3CCCC3)CC2)cc1 (stereo not drawn) | -17 | ? | ? | -20% | -20% | ?
CC1=NOC(=O)/C1=C\c1ccc(-c2cc(Cl)ccc2Cl)o1 | -104* | ? | 22% | 10µM* | -20% | 9%
CCOc1ccc(S(=O)(=O)N2CCN(C(=O)c3cc(S(=O)(=O)N4CCOCC4)ccc3C)CC2)cc1 | -2 | 6% | -4% | -28% | . | -6%
CCN1C(=NCCc2ccccn2)NC(c2cccc(C(F)(F)F)c2)C(C(=O)OC)=C1C (stereo not drawn) | . | . | ? | . | . | -20%[14.2 µM]
O=C(Nc1ccccc1F)c1ccc(CN2CCc3ccccc3C2)cc1 | ? | 11µM* | . | -8% | -9% | .
Cc1ccc(-c2nn3c(C)nnc3s2)cc1NC(=O)c1ccc(-c2ccc(Cl)cc2Cl)o1 | -74* | ? | ? | -5% | -24% | 15µM*
CCCCCCCCCCCCCCOc1ccc(C(=O)O)o1 | . | . | . | . | 11% | .
